Article PMC7862700, “An all-to-all approach to the identification of sequence-specific readers for epigenetic DNA modifications on cytosine”

Key:
Test in all cases: DAPPL (digital affinity profiling via proximity ligation, sequencing); 10 mM Tris-HCl pH 7.5, 50 mM NaCl, 1 mM DTT, 4% glycerol, room temperature, 30 min; GST-TFs on glutathione beads, 16-mer random dsDNA library, 0.1% formaldehyde crosslink after washing; high values mean tight binding
FEV = target: T1, FEV (Homo sapiens, UniProt Q99581 1-238); conditions: protein: recombinant; tags: N-terminal GST; dsDNA, one strand shown
T1 sequence: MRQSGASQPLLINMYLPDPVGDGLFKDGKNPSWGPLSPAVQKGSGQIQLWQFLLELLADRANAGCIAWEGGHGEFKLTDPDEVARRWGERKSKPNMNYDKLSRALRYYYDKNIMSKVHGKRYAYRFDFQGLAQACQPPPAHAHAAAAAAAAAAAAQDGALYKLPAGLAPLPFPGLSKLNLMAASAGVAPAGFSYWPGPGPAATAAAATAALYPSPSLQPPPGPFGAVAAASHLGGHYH
Outline: (§1)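 In yeast, human transcription factors were expressed with a GST fusion, then pulled down on glutathione beads and given DNA barcodes. Pooled with a tag-only sample, they were exposed to 200 nmole of a 16-mer random double-stranded DNA library (Tris/NaCl/DTT/glycerol buffer, room temperature, 30 min), washed, crosslinked with 0.1% formaldehyde, proximity-ligated using BsaI/T4 ligase for 1 h at 37 °C, PCR-amplified and read on an Illumina NextSeq500. Each hexamer's frequency of reads for a factor, divided by the matching frequency for the tag-only sample, gives the binding signal.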

ETV5 = ETV5 (Homo sapiens, UniProt P41161 1-510); conditions: protein: recombinant; tags: N-terminal GST; dsDNA, one strand shown
Outline: as §1

HSF1 = HSF1 (Homo sapiens, UniProt Q00613 1-529); conditions: protein: recombinant; tags: N-terminal GST; chain copies: 3; dsDNA, one strand shown
Outline: as §1

SPIC = target: T2, SPIC (Homo sapiens, UniProt Q8N5J4 1-248); conditions: protein: recombinant; tags: N-terminal GST; dsDNA, one strand shown
T2 sequence: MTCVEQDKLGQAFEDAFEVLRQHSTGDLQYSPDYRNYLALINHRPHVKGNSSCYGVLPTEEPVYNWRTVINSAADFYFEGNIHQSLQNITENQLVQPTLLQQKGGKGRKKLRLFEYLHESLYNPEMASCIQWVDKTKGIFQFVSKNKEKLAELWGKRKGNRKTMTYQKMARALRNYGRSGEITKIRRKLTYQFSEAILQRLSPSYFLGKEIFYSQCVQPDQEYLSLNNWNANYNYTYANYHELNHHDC
Outline: as §1

ELF4 = ELF4 (Homo sapiens, UniProt Q99607 1-663); conditions: protein: recombinant; tags: N-terminal GST; dsDNA, one strand shown
Outline: as §1

ELK4 = target: T3, ELK4 (Homo sapiens, UniProt P28324-2 1-405); conditions: protein: recombinant; tags: N-terminal GST; dsDNA, one strand shown
T3 sequence: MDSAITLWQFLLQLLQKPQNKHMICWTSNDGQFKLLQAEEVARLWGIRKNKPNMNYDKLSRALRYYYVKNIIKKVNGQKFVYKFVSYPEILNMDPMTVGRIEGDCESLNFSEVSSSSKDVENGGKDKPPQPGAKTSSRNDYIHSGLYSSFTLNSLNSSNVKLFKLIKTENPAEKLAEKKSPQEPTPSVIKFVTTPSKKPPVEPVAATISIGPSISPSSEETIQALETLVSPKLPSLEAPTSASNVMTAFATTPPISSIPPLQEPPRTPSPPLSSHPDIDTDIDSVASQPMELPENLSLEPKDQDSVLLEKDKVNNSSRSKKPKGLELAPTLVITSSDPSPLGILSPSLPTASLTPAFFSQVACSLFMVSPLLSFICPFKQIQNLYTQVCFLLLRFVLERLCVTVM
Outline: as §1

ETV2 = target: T4, ETV2 (Homo sapiens, UniProt O00321 1-342); conditions: protein: recombinant; tags: N-terminal GST; dsDNA, one strand shown
T4 sequence: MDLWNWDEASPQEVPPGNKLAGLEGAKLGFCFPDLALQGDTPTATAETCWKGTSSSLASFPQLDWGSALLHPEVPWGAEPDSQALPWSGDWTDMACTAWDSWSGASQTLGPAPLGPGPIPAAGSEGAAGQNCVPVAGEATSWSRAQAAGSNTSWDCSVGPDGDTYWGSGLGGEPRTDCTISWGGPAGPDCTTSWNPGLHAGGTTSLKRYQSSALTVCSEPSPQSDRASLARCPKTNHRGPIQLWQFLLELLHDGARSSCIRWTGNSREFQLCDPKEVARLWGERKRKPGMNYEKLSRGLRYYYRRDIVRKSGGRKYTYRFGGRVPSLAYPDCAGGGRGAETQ
Outline: as §1

ELF3 = target: T5, ELF3 (Homo sapiens, UniProt P78545 1-371); conditions: protein: recombinant; tags: N-terminal GST; dsDNA, one strand shown
T5 sequence: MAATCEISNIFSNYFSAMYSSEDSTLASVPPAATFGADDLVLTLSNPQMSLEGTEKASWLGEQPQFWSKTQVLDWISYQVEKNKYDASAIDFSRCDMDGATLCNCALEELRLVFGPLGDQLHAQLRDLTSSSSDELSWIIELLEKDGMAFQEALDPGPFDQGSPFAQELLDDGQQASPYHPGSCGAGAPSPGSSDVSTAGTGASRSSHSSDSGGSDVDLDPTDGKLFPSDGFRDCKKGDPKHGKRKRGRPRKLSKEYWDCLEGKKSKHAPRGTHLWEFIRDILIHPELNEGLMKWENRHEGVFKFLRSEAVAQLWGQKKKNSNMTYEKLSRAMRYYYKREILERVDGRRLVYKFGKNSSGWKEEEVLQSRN
Outline: as §1

CRX = CRX (Homo sapiens, UniProt O43186 1-299); conditions: protein: recombinant; tags: N-terminal GST; dsDNA, one strand shown
Outline: as §1

ETV1 = ETV1 (Homo sapiens, UniProt P50549 1-477); conditions: protein: recombinant; tags: N-terminal GST; dsDNA, one strand shown
Outline: as §1

ERF = target: T6, ERF (Homo sapiens, UniProt P50548 1-548); conditions: protein: recombinant; tags: N-terminal GST; dsDNA, one strand shown
T6 sequence: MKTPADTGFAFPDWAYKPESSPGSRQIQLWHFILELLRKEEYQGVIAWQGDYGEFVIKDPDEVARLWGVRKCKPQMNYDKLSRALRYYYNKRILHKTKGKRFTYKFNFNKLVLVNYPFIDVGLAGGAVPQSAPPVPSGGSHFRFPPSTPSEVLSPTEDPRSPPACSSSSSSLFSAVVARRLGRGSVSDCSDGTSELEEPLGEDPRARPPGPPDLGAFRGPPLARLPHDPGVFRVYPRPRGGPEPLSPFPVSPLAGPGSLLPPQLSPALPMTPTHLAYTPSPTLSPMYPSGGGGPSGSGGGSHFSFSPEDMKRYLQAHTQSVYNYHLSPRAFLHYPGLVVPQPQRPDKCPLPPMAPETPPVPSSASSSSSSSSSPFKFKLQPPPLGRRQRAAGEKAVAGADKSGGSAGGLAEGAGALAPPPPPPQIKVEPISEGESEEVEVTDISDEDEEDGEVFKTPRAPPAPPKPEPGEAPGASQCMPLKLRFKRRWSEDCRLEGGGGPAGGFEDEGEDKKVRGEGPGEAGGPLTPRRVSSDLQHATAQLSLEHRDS
Outline: as §1

ETV3L = target: T7, ETV3L (Homo sapiens, UniProt Q6ZN32 1-361); conditions: protein: recombinant; tags: N-terminal GST; dsDNA, one strand shown
T7 sequence: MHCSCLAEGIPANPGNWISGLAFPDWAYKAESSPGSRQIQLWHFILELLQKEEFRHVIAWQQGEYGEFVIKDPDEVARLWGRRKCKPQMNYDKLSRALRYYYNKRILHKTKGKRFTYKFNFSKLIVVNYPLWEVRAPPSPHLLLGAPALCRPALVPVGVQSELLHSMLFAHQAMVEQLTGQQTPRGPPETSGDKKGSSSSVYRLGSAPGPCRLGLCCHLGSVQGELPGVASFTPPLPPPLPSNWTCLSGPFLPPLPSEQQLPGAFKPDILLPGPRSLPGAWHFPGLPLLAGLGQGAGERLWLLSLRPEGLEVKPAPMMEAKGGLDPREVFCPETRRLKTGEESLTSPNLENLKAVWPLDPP
Outline: as §1

ETS2 = target: T8, ETS2 (Homo sapiens, UniProt P15036 1-469); conditions: protein: recombinant; tags: N-terminal GST; dsDNA, one strand shown
T8 sequence: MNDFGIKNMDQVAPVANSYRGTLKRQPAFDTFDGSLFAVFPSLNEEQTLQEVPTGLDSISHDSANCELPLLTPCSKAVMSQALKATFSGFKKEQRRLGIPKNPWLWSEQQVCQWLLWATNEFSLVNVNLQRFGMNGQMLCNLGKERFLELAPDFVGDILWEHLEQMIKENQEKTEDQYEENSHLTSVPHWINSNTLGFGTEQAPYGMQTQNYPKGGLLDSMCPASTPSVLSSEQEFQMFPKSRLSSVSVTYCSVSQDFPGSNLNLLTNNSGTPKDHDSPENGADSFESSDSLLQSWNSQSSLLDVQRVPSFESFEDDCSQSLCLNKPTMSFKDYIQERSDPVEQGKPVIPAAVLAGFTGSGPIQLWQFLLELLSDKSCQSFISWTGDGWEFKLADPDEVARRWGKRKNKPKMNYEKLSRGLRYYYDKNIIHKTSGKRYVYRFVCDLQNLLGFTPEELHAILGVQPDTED
Outline: as §1

SPDEF = target: T9, SPDEF (Homo sapiens, UniProt O95238 1-335); conditions: protein: recombinant; tags: N-terminal GST; dsDNA, one strand shown
T9 sequence: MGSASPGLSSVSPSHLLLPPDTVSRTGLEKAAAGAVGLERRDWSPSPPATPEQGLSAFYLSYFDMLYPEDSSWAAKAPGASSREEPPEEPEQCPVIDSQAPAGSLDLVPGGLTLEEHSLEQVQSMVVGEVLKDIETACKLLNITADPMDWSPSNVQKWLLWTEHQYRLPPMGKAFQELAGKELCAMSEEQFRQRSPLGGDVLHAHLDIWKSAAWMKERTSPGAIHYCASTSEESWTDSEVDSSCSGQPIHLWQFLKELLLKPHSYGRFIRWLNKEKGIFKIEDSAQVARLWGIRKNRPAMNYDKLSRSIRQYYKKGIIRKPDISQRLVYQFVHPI
Outline: as §1

ETV7 = target: T10, ETV7 (Homo sapiens, UniProt Q9Y603 1-341); conditions: protein: recombinant; tags: N-terminal GST; dsDNA, one strand shown
T10 sequence: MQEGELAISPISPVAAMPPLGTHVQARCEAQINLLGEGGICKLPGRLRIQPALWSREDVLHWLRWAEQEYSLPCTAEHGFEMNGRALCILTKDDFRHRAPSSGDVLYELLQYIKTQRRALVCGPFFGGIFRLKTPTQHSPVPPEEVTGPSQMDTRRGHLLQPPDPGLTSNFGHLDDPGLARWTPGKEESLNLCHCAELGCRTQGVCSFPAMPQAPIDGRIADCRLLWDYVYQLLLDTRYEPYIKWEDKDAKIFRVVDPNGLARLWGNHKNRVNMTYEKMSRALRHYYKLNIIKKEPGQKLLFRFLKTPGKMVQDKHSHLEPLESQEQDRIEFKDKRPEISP
Outline: as §1

ELF5 = target: T11, ELF5 (Homo sapiens, UniProt Q9UKW6-2 1-255); conditions: protein: recombinant; tags: N-terminal GST; dsDNA, one strand shown
T11 sequence: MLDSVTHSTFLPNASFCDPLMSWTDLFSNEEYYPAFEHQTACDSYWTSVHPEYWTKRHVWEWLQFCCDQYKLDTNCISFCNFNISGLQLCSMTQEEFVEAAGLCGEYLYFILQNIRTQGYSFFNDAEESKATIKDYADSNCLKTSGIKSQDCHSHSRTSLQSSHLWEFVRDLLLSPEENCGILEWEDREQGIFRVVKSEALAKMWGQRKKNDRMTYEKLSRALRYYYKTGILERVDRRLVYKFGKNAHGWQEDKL
Outline: as §1

ETV3 = target: T12, ETV3 (Homo sapiens, UniProt P41162-2 1-143); conditions: protein: recombinant; tags: N-terminal GST; dsDNA, one strand shown
T12 sequence: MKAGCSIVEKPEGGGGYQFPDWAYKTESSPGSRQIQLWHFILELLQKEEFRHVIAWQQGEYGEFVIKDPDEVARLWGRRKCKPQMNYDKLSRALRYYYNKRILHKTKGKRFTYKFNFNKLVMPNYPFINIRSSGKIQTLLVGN
Outline: as §1

ETV6 = ETV6 (Homo sapiens, UniProt P41212 1-452); conditions: protein: recombinant; tags: N-terminal GST; dsDNA, one strand shown
Outline: as §1

HSF1, sequence (Q00613 whole entry): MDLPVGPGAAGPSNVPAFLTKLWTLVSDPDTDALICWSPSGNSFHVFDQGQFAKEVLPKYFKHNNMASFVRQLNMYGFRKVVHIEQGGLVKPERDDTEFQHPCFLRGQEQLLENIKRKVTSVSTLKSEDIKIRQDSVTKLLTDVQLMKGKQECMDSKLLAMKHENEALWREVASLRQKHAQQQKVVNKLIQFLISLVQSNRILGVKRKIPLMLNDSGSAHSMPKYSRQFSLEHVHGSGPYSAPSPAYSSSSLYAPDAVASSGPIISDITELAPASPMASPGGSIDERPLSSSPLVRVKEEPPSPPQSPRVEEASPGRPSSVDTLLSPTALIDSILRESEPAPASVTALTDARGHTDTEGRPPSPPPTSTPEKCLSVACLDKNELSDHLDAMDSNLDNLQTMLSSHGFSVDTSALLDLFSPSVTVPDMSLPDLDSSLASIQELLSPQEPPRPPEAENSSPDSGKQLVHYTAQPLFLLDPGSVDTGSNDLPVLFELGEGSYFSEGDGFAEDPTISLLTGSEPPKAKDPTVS
ELF4, sequence (Q99607 whole entry): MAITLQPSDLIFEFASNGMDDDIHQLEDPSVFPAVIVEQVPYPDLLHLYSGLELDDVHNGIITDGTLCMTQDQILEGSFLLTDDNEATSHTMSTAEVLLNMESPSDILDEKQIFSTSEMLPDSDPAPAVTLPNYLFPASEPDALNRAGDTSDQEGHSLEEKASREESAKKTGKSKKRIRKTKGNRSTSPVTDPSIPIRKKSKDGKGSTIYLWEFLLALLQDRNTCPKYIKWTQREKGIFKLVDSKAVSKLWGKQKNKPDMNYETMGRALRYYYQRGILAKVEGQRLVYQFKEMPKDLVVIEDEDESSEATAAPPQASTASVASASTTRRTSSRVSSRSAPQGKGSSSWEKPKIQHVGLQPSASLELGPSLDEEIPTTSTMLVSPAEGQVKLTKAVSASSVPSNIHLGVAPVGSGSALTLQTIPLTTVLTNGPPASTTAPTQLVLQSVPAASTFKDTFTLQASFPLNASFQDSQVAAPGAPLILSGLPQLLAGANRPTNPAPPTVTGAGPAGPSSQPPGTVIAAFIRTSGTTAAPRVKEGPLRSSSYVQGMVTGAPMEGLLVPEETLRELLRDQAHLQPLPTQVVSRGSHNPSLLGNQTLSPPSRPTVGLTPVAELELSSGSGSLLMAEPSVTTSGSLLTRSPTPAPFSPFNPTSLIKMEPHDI
ETV5, sequence (P41161 whole entry): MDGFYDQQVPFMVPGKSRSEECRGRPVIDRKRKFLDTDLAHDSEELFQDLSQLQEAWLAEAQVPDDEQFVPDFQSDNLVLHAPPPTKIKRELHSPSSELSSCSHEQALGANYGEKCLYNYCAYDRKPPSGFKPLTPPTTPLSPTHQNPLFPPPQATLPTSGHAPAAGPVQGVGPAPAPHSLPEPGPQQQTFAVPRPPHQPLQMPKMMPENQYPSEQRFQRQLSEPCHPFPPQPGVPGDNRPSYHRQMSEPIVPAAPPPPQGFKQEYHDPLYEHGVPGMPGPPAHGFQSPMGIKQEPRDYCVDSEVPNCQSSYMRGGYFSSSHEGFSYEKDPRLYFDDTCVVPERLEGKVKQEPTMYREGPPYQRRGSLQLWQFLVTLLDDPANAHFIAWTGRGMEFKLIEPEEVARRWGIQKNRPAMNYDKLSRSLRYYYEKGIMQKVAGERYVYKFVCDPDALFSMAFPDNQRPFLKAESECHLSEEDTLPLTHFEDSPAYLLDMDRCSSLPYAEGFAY
ETV1, sequence (P50549 whole entry): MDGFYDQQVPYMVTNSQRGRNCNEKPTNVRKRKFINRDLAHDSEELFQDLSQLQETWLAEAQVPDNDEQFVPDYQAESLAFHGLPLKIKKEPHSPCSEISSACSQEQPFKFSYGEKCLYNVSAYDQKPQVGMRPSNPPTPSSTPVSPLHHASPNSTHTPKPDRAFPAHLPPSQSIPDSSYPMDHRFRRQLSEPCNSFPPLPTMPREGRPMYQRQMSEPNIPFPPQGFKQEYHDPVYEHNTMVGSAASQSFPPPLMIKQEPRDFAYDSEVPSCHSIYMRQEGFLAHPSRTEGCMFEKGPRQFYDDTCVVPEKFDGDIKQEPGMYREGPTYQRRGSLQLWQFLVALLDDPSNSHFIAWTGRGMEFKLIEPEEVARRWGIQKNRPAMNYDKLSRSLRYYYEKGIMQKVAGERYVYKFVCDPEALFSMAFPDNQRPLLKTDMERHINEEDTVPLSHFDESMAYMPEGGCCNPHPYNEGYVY
ETV6, sequence (P41212 whole entry): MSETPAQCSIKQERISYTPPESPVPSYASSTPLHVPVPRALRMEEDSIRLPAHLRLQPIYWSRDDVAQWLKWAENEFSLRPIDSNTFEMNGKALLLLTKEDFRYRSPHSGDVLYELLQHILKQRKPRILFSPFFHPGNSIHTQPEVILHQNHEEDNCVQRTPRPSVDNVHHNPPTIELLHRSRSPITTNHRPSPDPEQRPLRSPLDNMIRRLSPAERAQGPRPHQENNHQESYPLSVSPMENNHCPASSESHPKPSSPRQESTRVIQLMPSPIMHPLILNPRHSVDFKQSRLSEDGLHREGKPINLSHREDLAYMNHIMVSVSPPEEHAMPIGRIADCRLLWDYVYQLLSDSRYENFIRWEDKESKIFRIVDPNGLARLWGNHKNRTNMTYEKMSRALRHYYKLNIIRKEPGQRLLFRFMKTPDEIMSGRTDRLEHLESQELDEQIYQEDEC
CRX, sequence (O43186 whole entry): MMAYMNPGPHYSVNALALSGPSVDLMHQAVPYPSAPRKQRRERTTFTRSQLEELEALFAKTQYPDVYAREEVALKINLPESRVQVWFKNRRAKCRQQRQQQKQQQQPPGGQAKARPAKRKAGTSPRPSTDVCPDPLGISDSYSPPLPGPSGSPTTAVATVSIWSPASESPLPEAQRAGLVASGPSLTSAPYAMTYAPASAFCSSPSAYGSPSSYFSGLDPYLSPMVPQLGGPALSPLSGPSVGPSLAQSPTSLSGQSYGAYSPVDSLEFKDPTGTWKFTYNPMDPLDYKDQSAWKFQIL

TGCTCA
binding signal (FEV): 1.39 fold enrichment (6-mer frequency, TF over GST control) | binding signal (ETV5): 1.4 fold enrichment (6-mer frequency, TF over GST control) | binding signal (HSF1): 1.12 fold enrichment (6-mer frequency, TF over GST control) | binding signal (SPIC): 1.65 fold enrichment (6-mer frequency, TF over GST control) | binding signal (ELF4): 1.28 fold enrichment (6-mer frequency, TF over GST control) | binding signal (ELK4): 1.24 fold enrichment (6-mer frequency, TF over GST control) | binding signal (ETV2): 1.42 fold enrichment (6-mer frequency, TF over GST control) | binding signal (ELF3): 1.31 fold enrichment (6-mer frequency, TF over GST control) | binding signal (CRX): 1.28 fold enrichment (6-mer frequency, TF over GST control) | binding signal (ETV1): 1.34 fold enrichment (6-mer frequency, TF over GST control) | binding signal (ERF): 1.5 fold enrichment (6-mer frequency, TF over GST control) | binding signal (ETV3L): 1.31 fold enrichment (6-mer frequency, TF over GST control) | binding signal (ETS2): 1.36 fold enrichment (6-mer frequency, TF over GST control) | binding signal (SPDEF): 1.28 fold enrichment (6-mer frequency, TF over GST control) | binding signal (ETV7): 1.54 fold enrichment (6-mer frequency, TF over GST control) | binding signal (ELF5): 1.38 fold enrichment (6-mer frequency, TF over GST control) | binding signal (ETV3): 1.24 fold enrichment (6-mer frequency, TF over GST control) | binding signal (ETV6): 1.28 fold enrichment (6-mer frequency, TF over GST control)
